Compounds with a hit are over-represented: about 7.5% of the library has one in this group of screens.
SMN2 splice enh: increases expression of the SMN2 splice variant | AID 1458 | HEK293 SMN2-luciferase splicing reporter, luminescence, 30-36 h | 2.8% of 210,000 active | Potency, µM (doses to about 46.1 µM), for inactives: at the top dose activity change, positive = activation, most hits filed as activators; further: % of control where 0% means no effect; nearly all actives have a fitted effect of over 55% in size
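HEK293 cells carry an SMN2 minigene-luciferase reporter in which exon 7 inclusion puts luciferase in frame. Cells were seeded at 2000 cells/well, attached for 10-12 hours, then exposed to compounds for 30-36 hours at 37C before ONE-Glo luminescence.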
FLuc counter: firefly luciferase modulation, counter-screen for miR-21 project | P08659 | purified FLuc, Km substrates, luminescence inhibition | Potency, µM (doses to about 57.5 µM), inactives show at the highest dose activity change, negative = inhibition, usual class: inhibitors | 6.9% of 360,000 active | AID 588342;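 further: plate controls were vehicle for no effect and reference inhibitor for full effect; nearly all actives have a fitted effect of over 55% in size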
Target sequence (P08659 whole entry, looked up): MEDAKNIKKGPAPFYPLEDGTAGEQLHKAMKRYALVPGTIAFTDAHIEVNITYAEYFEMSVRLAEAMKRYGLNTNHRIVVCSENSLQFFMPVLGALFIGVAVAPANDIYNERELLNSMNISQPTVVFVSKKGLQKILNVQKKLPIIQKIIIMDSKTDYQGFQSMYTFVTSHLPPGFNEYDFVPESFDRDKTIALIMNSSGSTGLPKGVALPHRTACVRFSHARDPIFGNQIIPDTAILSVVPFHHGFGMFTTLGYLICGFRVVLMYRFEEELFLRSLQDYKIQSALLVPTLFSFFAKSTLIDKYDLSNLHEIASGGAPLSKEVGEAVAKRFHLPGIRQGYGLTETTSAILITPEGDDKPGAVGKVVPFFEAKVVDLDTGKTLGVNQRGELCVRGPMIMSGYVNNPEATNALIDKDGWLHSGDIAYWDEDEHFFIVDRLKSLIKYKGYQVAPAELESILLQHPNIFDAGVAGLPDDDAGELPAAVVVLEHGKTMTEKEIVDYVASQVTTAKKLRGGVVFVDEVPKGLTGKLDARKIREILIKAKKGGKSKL
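Purified P. pyralis luciferase, 10 nM final, with Km-level 10 uM D-luciferin and 10 uM ATP in 50 mM Tris acetate pH 7.5, 10 mM Mg acetate, 0.01% Tween-20, 0.05% BSA; 6-point qHTS titration about 60 µM downward; luminescence read.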
Rab9 prom act: activates the Rab9 promoter | AID 485297 | 2.8% of 320,000 active | Huh7 Rab9 promoter-luciferase reporter, luminescence, 24 h | Potency, µM (series often up to 9.22 µM), for the others: at the highest dose activation, negative = inhibition, actives largely listed as activators; further: % of control where 0% means no effect; nearly all actives have a fitted effect of over 60% in size
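Quantitative HTS format; Huh7 Rab9-luciferase reporter cells (1500/well) receive compound 2 h post-plating, incubate 24 h at 37 °C, then get luciferase reagent for 10 min before luminescence reading.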
ELG1 genotoxic: induces genotoxicity in HEK293T cells with luciferase-tagged ELG1; HEK293T ELG1-luciferase reporter, luminescence, 16 h; Potency, µM (titrated, usually from 46 µM), for inactives: top-dose activity change, positive = activation, most hits filed as activators; 1.3% of 330,000 active; further: % of control where 0% means no effect; nearly all actives have a fitted effect of over 60% in size
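DMSO vehicle served as control against compound-treated ELG1-luciferase HEK293T cells; exposure lasted 16 hr at 37 °C and 5% CO2, followed by ONE-Glo luminescence detection after 30 min.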
NPC1 promoter act: activators of NPC1 promoter; Huh7 NPC1 promoter luciferase reporter, 24 h; Potency, µM (top dose mostly 9.22 µM), for inactives: at the highest dose activation, actives largely listed as activators; 2.4% of 320,000 active; AID 485313; further: % of control where 0% means no effect; nearly all actives have a fitted effect of over 60% in size
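In 1536-well qHTS, Huh7 cells harboring an NPC1 promoter–luciferase construct received compound for 24 h; activation was quantified by luminescence following luciferase reagent addition.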
KinaseGlo FLuc: blocks Kinase-Glo luciferase, a counter-screen artifact; Q27757; Kinase-Glo luciferase, ATP luminescence, 8 min; 0.28% of 200,000 active; Potency, µM (titrated, usually from 38.3 µM), inactives show top-dose activity change, negative = inhibition, usual class: inhibitors; further: on the % scale 0 is the no-effect control and ±100 the full control effect; nearly all actives have a fitted effect of over 60% in size
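Luminescence was the read-out, taken after 8-minute incubation at ambient temperature. Luciferase turned over luciferin with 10 uM ATP in imidazole pH 7.2 buffer containing KCl, MgCl2, Tween 20 and BSA.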
The depositor's hits bear a star; u = inconclusive; x = not tested or not shown; [ ] = remark or other dose. The call rests on the fitted dose curve; in most records, active means well fitted curve in the direction sought with a large enough effect; inconclusive means small, poorly fitted or top-dose-only effect, or another doubt; inactive means no such curve, though single readings can be large; an effect the other way counts as inactive or inconclusive. Potency means the concentration at half of the fitted maximal effect.

SMILES	SMN2 splice enh	FLuc counter	Rab9 prom act	ELG1 genotoxic	NPC1 promoter act	KinaseGlo FLuc
CC(C)c1ccc(NC(=O)c2cccnc2)cc1	u	17µM*	4µM*	21µM*	u	0%
CCc1nnc(NC(=O)c2ccc(OC)cc2OC)s1	2µM*	2.1µM*	0.45µM*	u	0.45µM*	-3%
O=C(N/N=C\c1cccc(Cl)c1)c1ccc(Cn2cccn2)o1	3%	12µM*	-2%	1%	-3%	0%
COc1ccccc1-n1c(=O)oc2ccc(Cl)cc2c1=O	x	13µM*	4%	6%	u	-3%
Cc1cc(C)c2c(N)c(C(=O)Nc3ccc(C)c(C)c3)sc2n1	x	1.7µM*	0.63µM*	1.2µM*	1µM*	x
COC(=O)CNC(=O)C1(CC(C)C)C=CCN1C(=O)c1ccccc1 (stereo not drawn)	u	x	x	x	x	-4%
Cc1ccc(C(=O)NC(=S)Nc2cccc(-c3nc4ccccc4s3)c2)cc1	6%	12µM*	9%	u	15%	-1%
CCOC(=O)c1ccc2nc(C)c3c(c2c1)OC(C)C3 (stereo not drawn)	-12%	3%	1%	10%	-3%	-3%
C#CCOc1ccc(/C=C2/C(=O)NN(c3ccc(F)cc3)C2=O)cc1OC	x	1.9µM*	-4%	4%	-4%	x
CCOc1ccc2nc(N3CCCC(C(=O)Nc4ccc(OC)c(Cl)c4)C3)sc2c1 (stereo not drawn)	20µM*	3µM*	x	x	x	x
CC(=O)Nc1cc(-c2ccc(Cl)cc2)[nH]n1	22µM*	u	u	u	3.5µM*	-7%
CC(C)(C)OC(=O)C[C@H]1C/C=C\C[C@H](CC(=O)N[C@H](CO)Cc2ccccc2)C(=O)N[C@@H](Cc2ccccc2)COC1=O	x	x	x	-2%	x	x
CCN1CCN(Cc2ccc(NC(=O)Nc3cccs3)cc2)CC1	u	4.8µM*	4µM*	u	1µM*	-2%
Cc1cc(C)c(C(=O)CSc2nnc(N)s2)cc1C	x	-19%	15%	9%	23%	x
Cc1cccc(CSc2ncc(Cl)c(C(=O)Nc3sc4c(c3C(N)=O)CCCC4)n2)c1	4%	-2%	x	x	x	x
COc1ccc(/C=C/C(=O)N2CCC(c3nc4ccccc4o3)CC2)cc1	x	19µM*	x	x	x	x
CCOc1ccc(NC(=O)C2C3CC/C=C\CCC32)cc1 (stereo not drawn)	x	-5%	u	8%	-12%	x
Cc1ccc(Nc2nc(N)c([N+](=O)[O-])c(NCc3ccco3)n2)cc1C	u	24µM*	26%	9%	u	-3%
O=C(Nc1ccc(-c2nnc3n2CCCCC3)cc1)c1ccco1	8%	0%	2%	2%	-2%	0%
CCCn1c2ccccc2c2cnn(CC(=O)N(Cc3ccccc3)C(C)C)c(=O)c21	x	-10%	x	x	x	x
CSc1ncccc1C(=O)Nc1nc2ccc(Oc3ccccc3)cc2s1	11%	24µM*	0%	0%	-1%	-20%
O=C(/C=C/c1ccccc1)N1CCOCC1	x	u	u	6%	-1%	x
CCCC12CN3CC(C)(CN(C1)C3c1ccc(OCc3ccccc3)cc1)C2=O (stereo not drawn)	-2%	-6%	x	x	x	x
CCOC(=O)C1CCN(C(=O)C2CCN(c3nnc(-n4cccc4)s3)CC2)CC1	x	-8%	-1%	1%[9.26 µM]	0%	x
C/C(=N\NC(=O)c1cccc(N/N=C(\C)c2ccccc2)c1)c1ccccc1	20µM*	13µM*	u	13%	u	1%
SMILES	SMN2 splice enh	FLuc counter	Rab9 prom act	ELG1 genotoxic	NPC1 promoter act	KinaseGlo FLuc
C=CCN(C(=O)CCC(=O)Nc1cc(C)on1)C(C(=O)NC1CCCC1)c1ccc(OC)cc1OC (stereo not drawn)	x	1%	0%	1%	u	x
Cc1ccc(-c2cc(C(=O)OCC(=O)N(C)c3c(N)n(Cc4ccccc4)c(=O)[nH]c3=O)c3ccccc3n2)o1	x	2.4µM*	19%	u	8%	x
C/C(=N\NC(=O)c1ccccc1O)c1ccc(NC(=O)c2ccccc2)cc1	x	21µM*	u	17%	u	x
COCCn1c(C)c(C)c2c(NCCc3ccccc3)ncnc21	x	0.85µM*	0.5µM*	u	0.35µM*	x
COC(=O)c1cc(NC(=O)c2cccc(F)c2)cc(C(=O)OC)c1	-11%	u	-7%	-5%	-1%	2%
Cc1cccc(NC(=O)c2cnn(-c3ccccc3)c2-n2cccc2)c1C	8%	-17%	x	x	x	x
Cc1cccc2cc(/C=N/Nc3ccc(C(=O)O)cc3)c(Cl)nc12	x	0.67µM*	0.4µM*	5.2µM*	0.4µM*	x
CCCCN(CCCC)CCNC(=O)Cn1nc(CC)n2c(cc3sc(C)cc32)c1=O	4%	-6%	x	x	x	x
Cc1ccc2cc3c(N)c(C(=O)N4CCOCC4)sc3nc2c1	x	2.4µM*	4µM*	1.2µM*	0.32µM*	x
COc1ccc(-n2c(C)cc(/C=C3\SC(=O)NC3=O)c2C)cc1	x	12µM*	u	u	u	x
COc1ccc(-c2nsc(NC(=O)c3ccccc3Br)n2)cc1	13%	17µM*	x	x	x	x
Cn1c(=O)n(C)c2cc3[nH]cnc3cc21	x	0%	12%	6%	-4%	x
NC(=O)C1CCN(C(=O)c2ccc(NC(=O)c3nsc4ccccc34)cc2)CC1	x	1.7µM*	x	x	x	x
Cc1cccc(NC(=O)CCCNC(=O)c2ccc(Cl)cc2)n1	x	2%	1%	-2%	-2%	x
Nc1ccc(/C=C/C(=O)c2ccco2)cc1	14%	6µM*	u	u	14%	-15%
CCOc1cc(CNC(=O)Cn2ncn3c(cc4cc(F)ccc43)c2=O)cc(OCC)c1OCC	2%	2%	x	x	x	x
COc1ccc(CCn2c3c(c(=O)[nH]c2=O)C(NC(=O)c2ccc(C(C)(C)C)cc2)(C(F)(F)F)C(=O)N3)cc1OC (stereo not drawn)	0%	u	x	x	x	x
Cc1cc(/C=C2\SC(=S)NC2=O)c(C)n1-c1cccc(O)c1	x	1.1µM*	1.6µM*	u	2.5µM*	x
COCC(=O)OCC(=O)c1cc(C)n(-c2ccc(Br)cc2)c1C	-4%	12µM*	4%	-3%	-1%	-4%
O=C(Nc1nc2cc3c(cc2s1)OCCO3)c1ccncc1	u	1.7µM*	1.6µM*	u	2.2µM*	-13%
Cc1ccc(C(=O)CC(=O)c2ccccc2)cc1	x	9.5µM*	2.2µM*	25%	2.5µM*	x
COCn1c(COc2ccc3ccccc3c2)nc2ccccc21	11µM*	2.4µM*	2.5µM*	u	2.8µM*	-7%
COc1ccc(-n2c(C)cc(/C=C3\C(=N)N4N=C(CC(=O)N5CCOCC5)SC4=NC3=O)c2C)c(OC)c1	x	u	-10%	5%	-2%	x
O=C(CSc1nnc(NC(=O)c2ccccc2F)s1)Nc1ccccc1F	27%	2.7µM*	3.5µM*	u	u	-23%
CCn1c(C)nc2cc(C(=O)NNC(=S)Nc3ccccc3OC)ccc21	x	19µM*	u	10%	24%	x
